# Laboratory results reported in PubChem BioAssay (NCATS).
# Results filed as inconclusive are left out. Entries that show only a call come without a potency. Calls of active or inactive are those of the source. Calls follow the shape of the dose curve; as a rule, active = well fitted activation curve with a large enough effect in the main read-out, with a control signal flat (not every such curve was filed as active); inconclusive = small, poorly fitted or top-dose-only effect, or effect the other way, or a change in a side signal; inactive = flat fitted curve, though single readings scatter.
# Molecular target: 3',5'-cyclic-AMP phosphodiesterase 4B (Homo sapiens) (UniProt Q07343)
# Test: qHTS Assay for Inhibitors of PDE-IV (AID 607)
# Settings: HEK293 ACTOne CNG channel cells, membrane potential fluorescence; series mostly up to 22.9 µM
# How it was run: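 ACTOne HEK293 cells carry a modified cAMP-gated CNG channel and express endogenous PDE4; plated 1000 cells/well, compounds up to 22.9 uM final. Membrane-potential dye fluorescence (ex 535/em 590) was read; parental cells received 10 uM forskolin + 100 uM RO 20-1724.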
# Potency is read from the fitted curve at half-maximal effect.
# Sequence of 3',5'-cyclic-AMP phosphodiesterase 4B (Homo sapiens) (Q07343 whole entry, looked up): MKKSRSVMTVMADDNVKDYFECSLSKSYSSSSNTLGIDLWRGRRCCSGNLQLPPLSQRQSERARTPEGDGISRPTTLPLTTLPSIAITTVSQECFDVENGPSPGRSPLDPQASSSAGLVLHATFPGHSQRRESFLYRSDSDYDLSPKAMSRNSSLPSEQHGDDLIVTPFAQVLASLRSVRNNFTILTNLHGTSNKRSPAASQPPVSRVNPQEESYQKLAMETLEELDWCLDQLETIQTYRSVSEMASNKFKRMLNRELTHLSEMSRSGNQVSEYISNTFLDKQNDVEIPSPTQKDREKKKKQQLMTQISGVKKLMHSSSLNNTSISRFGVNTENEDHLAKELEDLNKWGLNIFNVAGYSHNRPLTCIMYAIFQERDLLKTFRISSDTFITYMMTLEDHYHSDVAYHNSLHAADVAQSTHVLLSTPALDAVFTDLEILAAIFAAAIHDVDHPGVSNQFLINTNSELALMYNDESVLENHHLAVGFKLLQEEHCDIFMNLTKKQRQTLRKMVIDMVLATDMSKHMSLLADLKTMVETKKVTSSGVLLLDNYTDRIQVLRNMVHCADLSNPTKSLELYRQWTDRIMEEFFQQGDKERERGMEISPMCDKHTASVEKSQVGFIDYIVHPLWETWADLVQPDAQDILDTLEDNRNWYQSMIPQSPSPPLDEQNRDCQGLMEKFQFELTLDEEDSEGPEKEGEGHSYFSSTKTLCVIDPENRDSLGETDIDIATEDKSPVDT
row,SMILES,Potency
1,CCSC(=N)N,inactive
2,O=C(O)C1=CCCN(CCON=C(c2ccccc2)c2ccccc2)C1,inactive
3,CCCCCCN(CCCCCC)C(=O)Cc1c(-c2ccc(F)cc2)[nH]c2ccccc12,inactive
4,CCCn1c(=O)c2[nH]c(-c3ccc(S(=O)(=O)O)cc3)nc2n(CCC)c1=O,inactive
5,Nc1nc2[nH]c(=O)cnc2c(=O)[nH]1,inactive
6,C[C@](Cc1ccc(O)c(O)c1)(NN)C(=O)O,inactive
7,O=C(O)c1ccccc1Nc1ccccc1,inactive
8,COc1ccccc1N1CCN(CCCCNC(=O)c2ccc3ccccc3c2)CC1,inactive
9,CCn1c(=O)[nH]c2cc(Cl)c(Cl)cc21,inactive
10,CCN(CC)CCCCCCCCOC(=O)c1cc(OC)c(OC)c(OC)c1,inactive
11,COc1ccccc1N1CCN(CCCCN2C(=O)c3ccccc3C2=O)CC1,inactive
12,N=C(N)SCCN,inactive
13,COc1ccc2c(c1)c(CC(=O)O)c(C)n2C(=O)c1ccccc1,inactive
14,CCc1ccc2c(-c3cccc(Cl)c3)nc(=O)n(CC)c2n1,12 nM (active)
15,NC/C=C\C(=O)O,inactive
16,N=C(N)c1ccc(OCCCCCOc2ccc(C(=N)N)cc2)cc1 (tested in a mixture with another compound),inactive
17,CC(=O)N[C@@H](Cc1c[nH]c2ccccc12)C(=O)OCc1cc(C(F)(F)F)cc(C(F)(F)F)c1,inactive
18,NC(N)=[N+]1CCc2ccccc2C1,inactive
19,CCCCOC(=O)NS(=O)(=O)c1sc(CC(C)C)cc1-c1ccc(Cn2c(CC)nc3c(C)cc(C)nc32)cc1,inactive

row,SMILES,Potency
1,O=c1[nH]c(=S)[nH]c(-c2ccccc2)c1Cc1c(O)ccc2ccccc12,inactive
2,O=C(O)c1cccnc1C(=O)O,inactive
3,O=C1Nc2ccc(I)cc2/C1=C/c1cc(Br)c(O)c(Br)c1,inactive
4,Cc1nc2c(OCc3ccccc3)cccn2c1CC#N,inactive
5,NCCCCN,inactive
6,CC(=O)NNC(=O)N1Cc2ccccc2Oc2ccc(Cl)cc21,inactive
7,Cn1ccnc1,inactive
8,COc1ccc(NC(=O)c2ccc(-c3ccc(-c4noc(C)n4)cc3C)cc2)cc1N1CCN(C)CC1,inactive
9,O=c1cc(-c2ccccc2)[nH]c2nc(Cl)ccc12,inactive
10,Cc1nc(N=Nc2cc(S(=O)(=O)O)c3cc([N+](=O)[O-])cc(S(=O)(=O)O)c3c2)c(COP(=O)(O)O)c(C=O)c1O,inactive
11,O=c1[nH]c2ccccc2c2ccccc12,inactive
12,c1ccc(CN2CCC3(CCCc4ccccc43)CC2)cc1,inactive
13,NC(=Nc1ccccc1)NC(=O)c1nc(Cl)c(N)nc1N,inactive
14,CCC(=O)N1CCN(C(=O)c2ccccc2)CC1,inactive
15,CC1CCN(CC[C@H]2CCCN2S(=O)(=O)c2cccc(O)c2)CC1,inactive
16,O=c1[nH]c(=O)c2nc3ccccc3nc2[nH]1,inactive
17,CCCCCCC/C=C\CCCCCCCCC(=O)O,inactive
18,CN(C)S(=O)(=O)c1ccc2c(c1)/C(=C/c1cc3c([nH]1)CCCC3)C(=O)N2,inactive
